# Test results as given in PubChem BioAssay AID422 (Emory University Molecular Libraries Screening Center, 2006).
# Hit rate of the full screen: of about 160,000 compounds, about 310 (0.19%) were called active. The sample as a whole holds a higher share of actives than the screen did. Values without a mark were called inactive. Cut-off read from the data, not from the text of the source: active = inhibition above about 30%; inactive = the rest.
# Biological target: 14-3-3 protein gamma (Homo sapiens) (UniProt P61981)
# Assay: 14-3-3 gamma/Raf peptide interaction modulators – biochemical, fluorescence polarization, primary screen (AID 422);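 note: 0% = protein plus tracer without compound and 100% = blank with tracer alone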
# Conditions: FP, 14-3-3gamma / TMR-pS259-Raf peptide binding; at 40 µM; stronger effect = higher value
# Chain of 14-3-3 protein gamma (Homo sapiens) (P61981 whole entry, looked up): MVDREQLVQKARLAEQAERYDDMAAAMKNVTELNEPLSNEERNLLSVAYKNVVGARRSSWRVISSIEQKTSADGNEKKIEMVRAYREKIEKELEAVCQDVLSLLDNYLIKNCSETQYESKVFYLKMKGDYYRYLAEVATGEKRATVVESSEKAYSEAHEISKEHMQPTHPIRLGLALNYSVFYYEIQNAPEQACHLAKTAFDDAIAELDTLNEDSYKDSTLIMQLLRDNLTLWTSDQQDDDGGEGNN
row,SMILES,inhibition
1,O=C(Nc1nc2ccccc2n1CCOc1ccccc1)c1cccs1,8.38%
2,Fc1ccc(Nc2nc(NCc3ccccc3)c3ccccc3n2)cc1,-3.64%
3,CCCCNC(=O)C1CCC(=O)N1CCc1ccccc1 (centres undefined),-1.84%
4,c1ccc2[nH]c(-c3nc4ccccc4[nH]3)nc2c1,-4.13%
5,COc1cc2c(cc1OC)C(COc1ccc3c(C)cc(=O)oc3c1)N(C(=O)c1cc(C)cc(C)c1)CC2 (centres undefined),-4.93%
6,COc1cc(NS(=O)(=O)c2c(C)n[nH]c2C)cc(OC)c1,-0.99%
7,S=c1[nH]nc(-c2cccs2)n1Cc1ccc2c(c1)OCO2,-5.66%
8,Cc1ccc(Cl)cc1N1C(=O)C(N2C(=O)c3ccc([N+](=O)[O-])cc3C2=O)C1c1cccc(F)c1 (centres undefined),-4.78%
9,N#Cc1c(N2CCCCCC2)ncc2cc3ccccc3nc12,143% (active)
10,O=C(NCCN1CCCC1)C1CCC(CNS(=O)(=O)c2ccc(Cl)cc2)CC1 (centres undefined),1.41%
11,COc1cc(C2Nc3ccccc3NC3=C2C(=O)CC(c2ccccc2Cl)C3)cc(Cl)c1O (centres undefined),-12.8%
12,COc1ccc([N+](=O)[O-])cc1NC(=O)c1c([N+](=O)[O-])cnn1C,-2.94%
13,Cc1[nH]c2ccccc2c1C(=O)CSc1nc2ccccc2s1,-9.51%
14,O=C1C2CC=C(Cl)CC2C(=O)N1c1ccc(O)cc1 (centres undefined),-3.22%
15,CCN(CC)C(=O)CSc1nc2ccccc2n1S(=O)(=O)c1cccc([N+](=O)[O-])c1,-1.43%
16,CC(=O)OCC#CCSc1nc2ccccc2o1,-1.9%
17,Cc1ccc(CNC(=O)CN2CCN(Cc3ccc(Cl)cc3)C2=O)cc1,-3.75%
18,CC(C)(c1ccc(NC(=O)C(F)(F)F)cc1)c1ccc(NC(=O)C(F)(F)F)cc1,-13.8%
19,COc1cc(N=Cc2c(O)[nH]c3ccccc23)cc(OC)c1OC,1.7%
20,NC(=O)C1CCN(C(=O)c2ccc3nc4ccccc4c(=O)n3c2)CC1,12.3%

row,SMILES,inhibition
1,O=C1NC2=C(C(=O)c3ccccc32)C(c2ccccc2)S1 (centres undefined),3.21%
2,CC1Cc2nc(SCC(=O)Nc3cccc(C(F)(F)F)c3)n(C)c(=O)c2S1 (centres undefined),-7.37%
3,CCN1C(=O)c2cccc3c(N)ccc1c23,5.38%
4,CCOc1ccc(N=Cc2c(O)c(C(=O)Nc3ccccc3C)cc3ccccc23)cc1,79.8% (active)
5,CSc1nnc2c(n1)OC(c1ccc3c(c1)OCO3)Nc1ccccc1-2 (centres undefined),6.07%
6,CC(C)CCNC(=O)c1ccc2c(c1)N(Cc1ccccc1)C(=O)CS2,3.32%
7,O=C(NC1CCCCCCCCCCC1)c1cnc2n(c1=O)CCS2,-1.96%
8,CCC(=O)N1CCc2cc(OC)c(OC)cc2C1COc1cccc(C(F)(F)F)c1 (centres undefined),-6%
9,Cn1c(SCc2ccccc2Br)nnc1-c1ccc([N+](=O)[O-])cc1,-3.43%
10,CCN(CC)c1ccc2cc(C(=O)NC(C)=O)c(=Nc3ccccc3OC)oc2c1,133% (active)
11,COc1ccc(CN2CCN(S(=O)(=O)c3cc(Br)c(Br)s3)CC2)c(OC)c1OC,-1%
12,CCCCc1nc(N)c(C#N)c(-c2ccccc2Cl)c1CCC,-5.82%
13,CCc1ccc2oc(-c3cc(NC(=O)c4ccc(OC)cc4)ccc3Cl)nc2c1,-44.5%
14,COC(=O)C1=C(C)N=C2SC(C)C(=O)N2C1c1ccc(C)cc1 (centres undefined),-10.9%
15,Cc1ccc(-c2csc(Nc3ccccc3)n2)c(C)c1,-4.17%
16,O=C1c2cccc3c(N=Cc4ccccc4O)ccc(c23)C(=O)N1c1ccccc1,31.4% (active)
17,Cc1cc(N2CC(C)CC(C)C2)nc2ccc([N+](=O)[O-])cc12 (centres undefined),-9.05%
18,CCOC(=O)C(NC(=O)c1ccc(OC)cc1)(NC1CCCCC1)C(F)(F)F (centres undefined),-6.18%
19,CC(C)(C)c1ccc(-c2nc(Cc3ccc(Cl)cc3)no2)cc1,-5.54%
